Screening results (PubChem BioAssay)
ATG4B inh = inhibitors of human ATG4B cysteine protease; ATG4B cleavage of LC3-PLA2, NBD-HPC fluorescence, 1 h; inhibition, % at 8.33 µM; actives 0.51% (n = 340,000); AID 504462; in the data active = inhibition above about 40%
SKN-1 inh = inhibitors of C. elegans SKN-1. inhibition, % at 21.8 µM. C. elegans VP596 Pgst-4::GFP/RFP ratio, acrylamide-induced, 24 h. actives 0.49% (n = 360,000);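 active = interference check ratio from 0.5 to 1.5 plus GFP to RFP signal ratio inhibition reaching or exceeding a fixed threshold, cut at about 30% in these data, passing the limit was not always enough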
M1 PAM = positive allosteric modulators of human M1 muscarinic receptor; P11229; CHO-K1 hM1, Fluo-8 calcium fluorescence, ACh EC20; 0% = ACh EC20, 100% = maximal ACh; activation, % at 3 µM; actives 0.088% (n = 360,000); in the data active = activation above about 19%, passing the limit was not always enough
Target sequence (P11229 whole entry, looked up): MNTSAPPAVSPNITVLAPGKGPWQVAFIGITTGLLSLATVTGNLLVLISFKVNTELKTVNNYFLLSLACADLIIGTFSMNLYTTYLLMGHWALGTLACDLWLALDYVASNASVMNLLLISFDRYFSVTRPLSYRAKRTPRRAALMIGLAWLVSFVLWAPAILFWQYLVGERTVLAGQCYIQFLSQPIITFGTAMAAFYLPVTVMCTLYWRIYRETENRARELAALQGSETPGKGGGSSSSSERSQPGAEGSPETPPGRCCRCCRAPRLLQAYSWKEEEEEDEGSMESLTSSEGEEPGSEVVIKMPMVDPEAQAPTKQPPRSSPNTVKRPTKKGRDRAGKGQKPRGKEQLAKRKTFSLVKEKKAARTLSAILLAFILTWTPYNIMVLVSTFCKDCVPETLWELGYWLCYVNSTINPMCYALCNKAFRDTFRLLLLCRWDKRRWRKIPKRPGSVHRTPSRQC
Myeloid diff 2 = myeloid differentiation induction; ER-HoxA9 myeloid progenitors, lysozyme-GFP differentiation, flow cytometry; calls only at 10 µM; actives 1% (n = 360,000); AID 624256;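 active = normalized GFP-positive differentiation at or above the plate's own cutoff, the solvent-only control mean plus 3 SD; inconclusive = no clear call, values can overlap the other calls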;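 note: cells exposed to compound for four days before flow analysis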
M1 ag = agonists of human M1 muscarinic receptor; CHO-K1 hM1, Fluo-8 calcium fluorescence, agonist mode; 0% DMSO, 100% acetylcholine EC100; activation, % at 3 µM; actives 0.33% (n = 360,000);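 active = activation above the run's mean compound activation plus 3 SD, cut at about 16% in these data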;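 note: peak over basal fluorescence ratio within a 140 s kinetic read after compound addition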
CHRM1 antagonist = antagonists of human M1 muscarinic receptor. P11229. CHO-K1 hM1, Fluo-8 calcium fluorescence, ACh EC80 antagonist. inhibition, % at 3 µM. actives 1.3% (n = 360,000). AID 588852;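 active = percent inhibition above its own plate's cutoff, namely the mean of that plate's compound wells plus 3 SD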;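 note: peak over basal fluorescence ratio during 140 s after agonist addition; 0% = ACh EC80 plus DMSO and 100% = DMSO alone without agonist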
ATG4B confirm = confirmation of human ATG4B inhibitors. ATG4B protease fluorescent substrate cleavage assay. actives 92% (n = 320). inhibition, % at 8.33 µM. shares compounds with ATG4B inh; in the data active = inhibition above about 39%
PLA2 ctr = PLA2 (human) inhibition in ATG4B counter-screen; AID 588402; shares compounds with ATG4B inh; inhibition, % at 8.33 µM; actives 66% (n = 1,600); purified PLA2, NBD-C6-HPC fluorescence, 45 min; in the data active = inhibition above about 50%
Starred values were filed as active, the others as inactive; i = inactive; ? = inconclusive; . = no result shown; + = active, no number. Hits are enriched below; roughly 3.5% of the tested compounds scored in any of these assays.

SMILES | ATG4B inh | SKN-1 inh | M1 PAM | Myeloid diff 2 | M1 ag | CHRM1 antagonist | PLA2 ctr | others
Cc1ccccc1CN(C)CC(=O)Nc1ccccc1-c1ccccc1 | 51* | 5 | -1 | i | -8 | -5 | 54*
Cc1ccc(/C=N/NC(=O)CN2CCN(Cc3ccccc3)CC2)o1 | -4 | -8 | 6 | i | -7 | -10 | .
CC(=O)Nc1cc[n+](C(C)C(=O)c2ccccc2)cc1 (centres undefined) | 1 | -12 | 16 | i | -7 | -21 | .
C[C@H]1CN([C@@H](C)CO)C(=O)CCCn2nncc2CO[C@H]1CN(C)C(=O)c1ccc(N2CCN(C)CC2)cc1 | . | -9 | 7 | i | -9 | -12 | .
O=C(CN1C(=O)/C(=C/c2ccco2)SC1=S)Nc1ccc(C(=O)O)c(O)c1 | 62* | 16 | 2 | i | 0 | 3 | 20 | ATG4B confirm=57*
CN1CCSc2ccc(C(=O)NCc3cccc(Br)c3)cc21 | 41* | -4 | -2 | i | -6 | -2 | 57*
CC1N(C)c2cccc3cccc(c23)N1C | 0 | -2 | 11 | + | -3 | -16 | .
O=C(c1ccc(OC2CCN(Cc3ccccc3OC(F)F)CC2)cc1)N1CCCC1 | 42* | 9 | -14 | i | -5 | 25 | 52*
Cc1cc(-c2nnc(SCC(=O)Nc3nccs3)o2)no1 | -3 | 4 | 12 | i | 0 | -12 | .
Cc1ccccc1OCCC(=O)OCC(=O)NC1CCS(=O)(=O)C1 (centres undefined) | -4 | 14 | 4 | i | 1 | -3 | .
Cc1ccccc1CSc1nnc(-c2cccs2)n1Cc1ccco1 | 78* | -3 | 0 | i | -7 | 4 | 75*
Cc1nnc2n1N=C(c1ccc(F)cc1F)CS2 | -3 | -17 | 8 | i | -6 | -4 | .
CC1CCCC(C)N1C(=O)COC(=O)c1ccco1 (centres undefined) | -12 | 16 | 2 | i | -3 | -4 | .
CC(=O)Oc1ccccc1/C=C/c1nc2ccccc2c(=O)o1 | 33 | 20 | 7 | i | -1 | -12 | .
CCOC(=O)C1CCCN(CC(=O)Nc2c(F)c(F)c(F)c(F)c2F)C1 (centres undefined) | -9 | -4 | 1 | i | 10 | -3 | .
NC(=O)NC[C@@H]1CC[C@@H](Cc2ccc(-c3ccccc3)cc2)O1 | 80* | 9 | 3 | i | 2 | -11 | 81*
N#Cc1c(-c2cccc(Br)c2)cc(-c2ccco2)[nH]c1=O | . | 2 | -4 | i | 0 | 10 | 41
C(=C\c1ccccc1)/CSc1nnc(-c2ccccc2)n1Cc1ccco1 | 67* | 10 | 0 | ? | 1 | -8 | 66*
C[C@H](NC(=O)C1CC(=O)N(c2ccc(F)cc2)C1)C(=O)N1CCCCC1 (some centres undefined) | -10 | -2 | 9 | i | 1 | -1 | .
CC(=O)N(C(C)=O)N1C(=O)/C(=C/c2ccc(Cl)cc2)SC1=S | 68* | -8 | 6 | i | -6 | -6 | 57*
Cn1ncnc1SCc1cn2cccnc2n1 | 1 | 0 | 2 | i | -7 | -5 | .
CCCOc1c(Br)cc(C(N)=O)cc1OCC | 42* | 6 | -1 | i | -8 | -3 | 56*
O=C1ON=C(c2ccccc2)/C1=C/c1ccc(-c2ccccc2[N+](=O)[O-])o1 | 69* | 15 | 9 | i | -1 | 11 | 51*
Cc1ccc(C(=O)OCC(=O)Nc2cc(C(C)(C)C)nn2-c2ccccc2)c(O)c1 | -11 | 10 | 3 | i | -3 | -6 | .
O=C(CN1CCN(CC(=O)c2ccccc2)CC1)c1ccccc1 | 2 | 0 | 19 | i | -5 | -26 | .
OC(CN1c2ccccc2Sc2ccccc21)Cn1nnc2ccccc21 (centres undefined) | 44* | 14 | -5 | i | -4 | 21 | 65*
Cn1c(=O)n(C)c2cc(NC(=O)c3ccccc3NS(C)(=O)=O)ccc21 | -4 | -1 | 2 | i | -1 | -4 | .
Cc1ccc(S(=O)(=O)NC2CC(C)(C)NC(C)(C)C2)cc1C | -5 | 15 | 7 | i | -8 | -17 | .
